Source: PubChem BioAssay AID1259421 (Broad Institute, 2018)
“And” between values parts separate entries of the source, which are not always exact repeats. Identical values can stand only once. The whole screen tested about 6,400 compounds, of which about 610 (9.5%) were called active. Cut-off read from the data, not from the text of the source: active = activity change below about -70%; inconclusive = no clear call, values can overlap the other calls; inactive = above that. The entries come from a sample that favours actives as a whole. More than one record can exist for a structure, and the calls need not agree.

test: Toxoplasma gondii ME49Luc growth in HeLa cells, luciferase, no IFN-y, primary screen (AID 1259421); settings: T. gondii ME49Luc in HeLa, 72 h, stronger effect = lower value, concentration not given here

SMILES	activity change, negative = inhibition
CCCCC1(C2CCCC2)Cc2cc(OCCCC(=O)O)c(Cl)c(Cl)c2C1=O (configuration not stated)	-6.67% (inactive)
O=c1[nH]c2ccc(Cl)cc2c(N[C@@H]2CN3CCC2CC3)c1-c1nc2ccccc2[nH]1	-83.1% (active)
Cc1ccc2c(c1)C1(CCN(CCc3nc(-c4ccccc4)oc3C)CC1)OC(=O)N2	0.534% (inactive) and -16.6% (inactive)
CC(=O)O[C@@H]1CC2C(C)(C)C(=O)C=C[C@]2(C)C2CC[C@]3(C)C(=CC(=O)O[C@H]3c3ccoc3)[C@@]21C (some centres not stated)	-83.5% (active)
CN1C(=O)[C@@H](NC(=O)c2cc3ccccc3[nH]2)N=C(c2ccccc2)c2ccccc21	-59.5% (inactive)
FC(F)(F)c1cccc(N2CCNCC2)c1	-1.94% (inactive)
CCCCCCN1CCN(c2cccc(Cl)c2)CC1	9.58% (inactive)
CC(C)NCC(O)c1ccc(N)c(C#N)c1 (configuration not stated)	11.6% (inactive) and -5.38% (inactive)
CCCN1CCO[C@H]2c3cc(O)ccc3OC[C@@H]21	-9.29% (inactive)
CCC(Oc1ccc(Cl)cc1)C(=O)OC1CC2CCC(C1)N2C (configuration not stated)	-2.85% (inactive) and -12.4% (inactive)
CCN1C[C@]2(OC(=O)c3ccccc3NC(C)=O)CC[C@@H](OC)[C@]34C1[C@@H](C[C@H]23)[C@@]1(O)C[C@H](OC)[C@H]2C[C@H]4[C@]1(O)[C@H]2OC	10.9% (inactive)
C#C[C@]1(O)CC[C@H]2[C@@H]3CCC4=CC(=O)CCC4=C3C=C[C@@]21CC	-82.3% (active)
Cc1[nH]c2ccc(Cl)cc2c1C1=CCNCC1	8.93% (inactive) and 11.2% (inactive)
CN1CCc2cc(Cl)c(O)cc2[C@H]2c3ccccc3CC[C@@H]21	-4.73% (inactive)
c1ccc2sc(C3(N4CCCC4)CCCCC3)cc2c1	3.78% (inactive)
O=C(O)CCCCCCNC1c2ccccc2CCc2ccccc21	30.7% (inactive)
C[C@]12CCC(=O)C=C1CC[C@@H]1[C@@H]2C(=O)C[C@]2(C)C(=O)CC[C@@H]12	8.66% (inactive)
Cc1ccc(C[N+](C)(C)C)o1	0.893% (inactive) and 9.89% (inactive)
Clc1ccc(C23CNCC2C3)cc1Cl (configuration not stated)	6.45% (inactive)
O=C(CCCN1CCC2(CC1)C(=O)N(Cc1cccc(F)c1)CN2c1ccccc1)c1ccc(F)cc1	10% (inactive) and -81.6% (active)
O=C1CC2OCC=C3CN4CC[C@]56c7ccccc7N1C5[C@H]2[C@H]3CC46 (some centres not stated)	15.9% (inactive) and 2.19% (inactive)

SMILES	activity change, negative = inhibition
N#Cc1nn(-c2c(Cl)cc(C(F)(F)F)cc2Cl)c(N)c1S(=O)C(F)(F)F (configuration not stated)	13.6% (inactive) and 5.34% (inactive)
Oc1ccc2c3c1OC1c4c(c5ccccc5n4Cc4ccccc4)CC4(O)C(C2)N(CC2CC2)CCC314 (configuration not stated)	-1.02% (inactive)
Cc1ccc2c(c1)Cc1c(C(=O)NN3CCCCC3)nn(-c3ccc(Cl)cc3Cl)c1-2	-71% (active) and -58.8% (inactive)
c1ccc2c(c1)[nH]c1cnccc12	-0.879% (inactive)
O=C1NC(=S)NC(=O)C1C(=O)Nc1ccccc1	57.2% (inactive)
CO[C@@H]1C(O)[C@H](O[C@H]2CC[C@@]3(C=O)[C@H](CC[C@@H]4[C@@H]3CC[C@]3(C)[C@@H](C5=CC(=O)OC5)CC[C@]43O)C2)OC(C)[C@@H]1O (some centres not stated)	-73.9% (active)
C=C[C@H]1CN2CC[C@H]1C[C@@H]2[C@@H](OC(=O)OCC)c1ccnc2ccc(OC)cc12	7.12% (inactive) and 13% (inactive)
O=C(CS(=O)C(c1ccccc1)c1ccccc1)NO (configuration not stated)	2.69% (inactive)
C[C@@H]([C@H](O)c1ccccc1)N(C)C	-0.751% (inactive) and -3.37% (inactive)
Cl/C=C\C[N+]12CN3CN(CN(C3)C1)C2	5.98% (inactive)
CC(C)(C)NC[C@H](O)COc1cccc2[nH]c(C#N)cc12	0.543% (inactive)
CN1C2CCC1CC(OC(c1ccccc1)c1ccccc1N)C2 (configuration not stated)	16.3% (inactive)
Oc1c(I)cc(I)cc1I	3.61% (inactive)
Nc1ccc([As](=O)(O)O)cc1	2.94% (inactive)
O=C(Nc1ccncc1)C(=O)c1cn(Cc2ccc(Cl)cc2)c2ccccc12	-75.2% (active)
N#CC(C#N)=NNc1cccc(Cl)c1	9.63% (inactive)
CC(C)(c1ccc(OCC2CO2)cc1)c1ccc(OCC2CO2)cc1 (configuration not stated)	9.89% (inactive)
C[C@]12Cc3cn[nH]c3C[C@@H]1CC[C@@H]1[C@@H]2CC[C@@]2(C)[C@H]1CC[C@]2(C)O	-3.74% (inactive)
C1CN2CCC1CC2	14.5% (inactive)
C=C1[C@@H](C)[C@H]2[C@H](Cc3ccccc3)NC(=O)[C@]23OC(=O)/C=C\[C@H](O)CCC[C@@H](C)C/C=C/[C@H]3[C@@H]1O	-85.5% (active)
NC(=O)CN1C[C@H](O)CC1=O	-40.7% (inactive)
